High-throughput results: PubChem BioAssay, Sanford-Burnham Center for Chemical Genomics
DUSP3 inh: VHR1 phosphatase inhibitors, primary screen, biochemical, colorimetric, HTS | 0.7% of 50,000 active | AID 1992, 2009 | Dual specificity protein phosphatase 3 (Homo sapiens), P51452 | inhibition, % at 20 µM | recombinant VHR phosphatase, colorimetric substrate read-out; in the data active = inhibition above about 60%
Target sequence (P51452 whole entry, looked up): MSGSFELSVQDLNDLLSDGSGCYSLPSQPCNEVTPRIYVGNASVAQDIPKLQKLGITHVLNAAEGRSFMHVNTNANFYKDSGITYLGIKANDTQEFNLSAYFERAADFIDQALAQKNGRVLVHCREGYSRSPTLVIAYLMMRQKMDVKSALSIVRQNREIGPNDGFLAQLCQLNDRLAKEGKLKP
Numbers without * were called inactive. The entries come from a sample that favours hits as a whole.

SMILES	DUSP3 inh
CC(=O)Oc1cccc(C(=O)Nc2cc(C)on2)c1	-14.5
COc1ccc(C(C)NC(=O)CN(c2ccc(OC)cc2OC)S(=O)(=O)c2ccccc2)cc1 (stereo not drawn)	12.4
COc1ccc(Nc2nc(-c3ccc4ccccc4c3)cs2)cc1	-23.4
O=C1CC(N(Cc2ccc3c(c2)OCO3)C(=O)c2ccc(Cl)cc2)C(=O)N1c1ccc(F)cc1 (stereo not drawn)	33.2
Cc1ccccc1OC(=O)COc1ccc(Cl)cc1Cl	115.9*
Cc1ccccc1N1C(=O)NC(=O)/C(=C/c2cn(CC(=O)Nc3ccccc3)c3ccccc23)C1=O	85.0*
CCOc1ccc(C(=O)Nc2ccc(N3CCOCC3)c(Cl)c2)cc1Cl	-10.8
O=C1C=C(NCCc2c[nH]c3ccccc23)CC(c2ccccc2)C1 (stereo not drawn)	28.9
CCOc1cc(C=C2C(=O)NC(=O)NC2=O)ccc1OCc1ccccc1	5.6
Cc1ccc(C)c(NC(=O)C2C3C4CCC(C4)C23)c1 (stereo not drawn)	1.1
COc1ccc(N2C(=O)NC(=O)/C(=C/c3ccc(-c4cccc(Cl)c4)o3)C2=O)cc1	5.8
Cn1cccc1CC(=O)N/N=C/c1ccccn1	-33.7
COC(=O)c1c(-c2ccc(OC)c(OC)c2)csc1N	-2.9
O=C(Nc1ccc2oc(-c3cccc(Br)c3)nc2c1)c1ccc([N+](=O)[O-])cc1Cl	-4.6
Nc1cccc(C2=Nc3cccc4cccc(c34)N2)c1	85.0*
O=C(COc1ccccc1[N+](=O)[O-])N/N=C/c1cc(I)ccc1O	-26.6
CCOCCOC(=O)C1=C(C)NC2=C(C(=O)CCC2)C1c1ccc(I)cc1 (stereo not drawn)	-5.9
Cc1ccc(C23CC4CC(CC(C(=O)NC(C)C(=O)NC(C)(C)C)(C4)C2)C3)cc1 (stereo not drawn)	-2.4
Cc1cccc(Oc2cc(NC(=O)c3cccc(F)c3)cc([N+](=O)[O-])c2)c1	4.2
O=C(COc1ccc(Cl)cc1Cl)Oc1ccccc1[N+](=O)[O-]	2.8
CCCCC(=O)N1c2c(C)cccc2C(Nc2ccccc2C)CC1C (stereo not drawn)	-28.9
O=C1NC(=S)N(c2cccc(Br)c2)C(=O)/C1=C/c1ccco1	88.6*
CCOc1ccc(N2C(=O)CC(N3CCCCC3)C2=O)cc1 (stereo not drawn)	102.2*
O=C(Nc1ccccc1)C1C2C3CCC(C3)C12 (stereo not drawn)	-4.7
CC1(C)c2ssc(=S)c2-c2ccccc2N1C(=O)CN1CCOCC1	97.3*
SMILES	DUSP3 inh
Cn1ccnc1SCC(=O)N1c2ccccc2-c2c(ssc2=S)C1(C)C	37.0
O=c1nc(/C=C/c2ccc(N3CCOCC3)cc2)cc(C(F)(F)F)[nH]1	0.4
N#CC(C#N)=C1C(Cl)=C(Cl)c2ccccc21	66.0*
CCOc1ccc(N2C(=O)/C(=C/c3ccco3)C(=O)NC2=S)cc1	80.1*
COc1cccc(OCCOc2ccc(/C=N/n3cnnc3)cc2)c1	109.6*
O=C1NC(=S)N(c2cccc(Br)c2)C(=O)/C1=C/c1ccc(O)c(Cl)c1	-5.0
CC(C)(C)C(=O)COc1cc2oc(=O)c3c(c2cc1Cl)CCC3	-0.9
COc1ccc(N2C(=O)NC(=O)/C(=C/c3ccc(-c4ccc(C(=O)O)cc4)o3)C2=O)cc1	45.9
CCOc1ccc(C2N(Cc3ccccc3)CCN2Cc2ccccc2)cc1	2.8
Fc1ccc(OCCOc2ncnc3ccccc23)cc1	-12.7
COC(=O)c1c(-c2cccc(C)c2)csc1N	93.6*
CC1=CC(=NS(=O)(=O)c2ccc(C)cc2)C=C(C)C1=O	25.4
CC1=C(C(=O)OCCc2ccccc2)C(c2cccs2)NC(=O)N1 (stereo not drawn)	-8.4
Cc1ccc(/C=N/NC(=O)/C(=C\c2ccc3c(c2)OCO3)NC(=O)c2ccccc2)o1	-4.4
COc1ccc(-c2csc(-c3nc(-c4ccc(OC)c(OC)c4)cs3)n2)cc1OC	-5.4
COc1ccc(N2C(=O)/C(=C/c3ccc(I)o3)C(=O)NC2=S)cc1	91.6*
CN(C)c1cccc(NC(=O)c2cc(F)c(F)cc2Cl)c1	23.9
CSc1ccc(C2Nc3ccccc3NC3=C2C(=O)CC(c2ccc4c(c2)OCO4)C3)cc1 (stereo not drawn)	-12.6
Cc1ccc(S(=O)(=O)/N=C2\C=CC(=O)C=C2Cl)cc1	59.9
COc1cccc(-n2c(CCN3C(=O)c4ccccc4C3=O)nc3ccccc3c2=O)c1	20.9
O=C(Nc1ccc(Br)cc1)C1C2C3CCC(C3)C12 (stereo not drawn)	-9.1
COC(=O)c1ccc(COc2cc3oc(=O)c4c(c3cc2Cl)CCC4)cc1	0.9
COc1ccc(N2C(=O)/C(=C/c3cc(C)n(-c4ccccc4)c3C)C(=O)NC2=S)cc1	89.1
Cc1ccc(NC(=O)C2C3C4CCC(C4)C23)cc1 (stereo not drawn)	-22.2
Cc1cccc(NC(=O)c2c(NC(=O)C(C)(C)C)sc3c2CCCC3)c1	87.9*
SMILES	DUSP3 inh
COc1ccc2c(c1)NC(C)(C)c1sn(-c3ccc(C)cc3)c(=S)c1-2	-4.8
COc1cc2c(cc1OC)S(=O)(=O)OC(C)=C2	5.4
CC1(C)CC(=O)C2=C(C1)Nc1ccccc1N(C(=O)C(F)(F)F)C2c1ccco1 (stereo not drawn)	-20.2
CC1=C(C)CC2C(=O)C3=C(C(=O)C2C1)C1c2ccccc2C3c2ccccc21 (stereo not drawn)	12.9
CC(c1ccccc1)N1C(=O)/C(=C\c2ccc(Cl)cc2Cl)SC1=S (stereo not drawn)	3.9
CCOC(=O)c1sc(NC(=O)COc2c(C)cccc2C)c(C(=O)OCC)c1C	8.2
CCOC(=O)C1=C(C)N(c2ccc(OCC)cc2)C(=O)/C1=C\c1ccco1	-13.7
Cc1ccccc1NC(=O)c1c(NC(=O)C(C)(C)C)sc2c1CCCC2	-2.3
Nc1ccc(C2=Nc3cccc4cccc(c34)N2)cc1	84.6*
Cc1ccc(/C=C/C(=O)N2CCN(c3ccc([N+](=O)[O-])cc3)CC2)o1	-6.9
COc1ccc(N/C(C)=C/C2=[N+](c3ccccc3)C(O)(c3ccccc3)CS2)cc1 (stereo not drawn)	31.1
COC(=O)c1ccc(COc2ccc3c(-c4ccccc4)cc(=O)oc3c2C)cc1	-6.7
CC1=CC(=O)C=C/C1=N\S(=O)(=O)c1ccc(C)cc1	28.2
COc1ccccc1N1CCN(/N=C\c2cccs2)CC1	0.1
NC1=NC(=O)/C(=C\c2ccc(-c3ccccc3Cl)o2)S1	-10.9
COC(=O)c1ccc(C2CC(=O)NC(C)=C2C(=O)OCc2ccccc2)cc1 (stereo not drawn)	-10.8
CCOc1cccc(C2C(C(=O)Nc3ccccc3OC)=C(C)NC3=C2C(=O)CCC3)c1 (stereo not drawn)	-3.8
COc1cccc(-c2cc(C(=O)Nc3nc4ccccc4s3)c3ccccc3n2)c1	67.9*
CC1(C)c2ssc(=S)c2-c2ccccc2N1C(=O)CSc1nnc(N)s1	-2.2
O=C1CSC(=S)N1/N=C\c1ccc(O)c([N+](=O)[O-])c1	28.5
O=C(CCN1C(=O)/C(=C/c2ccccc2Cl)SC1=S)Nc1ncc(Cc2ccccc2Cl)s1	-28.3
O=C(/C=C/c1ccco1)Nc1ccc(-c2nc3ccccc3s2)c(O)c1	74.7*
O=c1nc(/C=C/c2ccc(Cl)cc2)cc(C(F)(F)F)[nH]1	-9.8
CCOC(=O)C1=NNC(C(=O)c2ccccc2)C1c1ccc(Br)cc1 (stereo not drawn)	0.4
COc1ccc(C2CC(=O)C3=C(C2)Nc2ccccc2NC3c2ccc(SC)cc2)cc1OC (stereo not drawn)	43.0
O=C1C(Cl)=CC(=NS(=O)(=O)c2ccccc2)C=C1Cl	75.9*
Cc1ccc(N(CC(=O)NC2CCCC2)S(=O)(=O)c2ccccc2)cc1	1.1
O=C(CSc1nc2ccccc2c(=O)n1Cc1ccccc1)c1ccc(Br)cc1	-7.9
O=[N+]([O-])c1ccc(S(=O)(=O)N/N=C/c2ccc3c(c2)OCO3)cc1	-19.2
